“And” between values parts separate entries of the source, which are not always exact repeats. Equal values may be shown once. Results filed as inconclusive are left out. Entries that show only a call come without a potency. A structure can be active in one record and inactive in another. The source made the active and inactive calls. Calls come from the whole dose curve; as a rule, active = well fitted cell-killing curve with a large enough effect in the repeat runs; inconclusive = weak or mixed curves, or effect the other way; inactive = no such curve, though single readings can be large or run the other way.
Potency is the fitted concentration of half-maximal effect.

This assay can be described thus: Caspase-3/7 induction in CHO-K1 cells by small molecules, qHTS cell viability counter screen (AID 1346979). Note: nearly all actives have a fitted effect of over 35% in size. The settings on record: CellTiter-Fluor fluorescence, 17 h; series mostly up to 92.4 µM. An excerpt:
National Center for Advancing Translational Sciences [NCATS]
NIH Chemical Genomics Center [NCGC]
U.S. Environmental Protection Agency [EPA]
National Institutes of Environmental Health Sciences [NIEHS]
National Toxicology Program [NTP]
U.S. Food and Drug Administration [FDA]
Apoptosis is a process of programmed cell death and plays a central role in the development of multicellular organisms. It is a highly regulated process and induces cell death by activating caspases, which are the members of cysteine aspartic acid-specific protease (caspase) family. Caspases involved in apoptosis are classified by their mechanism of action as initiator caspases (caspase-2, -8, -9 and -10) and executioner caspases (caspase-3, -6, and -7). Inhibition of apoptosis results in number of cancers, autoimmune diseases, inflammatory diseases and viral infection. To identify small molecule compounds that induce apoptosis, a homogeneous, luminescent Caspase-Glo 3/7 assay was used. Wild type CHO-K1 cells were used to screen Tox21 libraries for identifying caspase-3/7 activity inducers. Also cytotoxicity of the compounds was tested in parallel by measuring the cell viability using CellTiter-Fluor assay system in the same wells.
Tox21 Assay Protocol Summary:
CHO-K1 cells were dispensed at 1,500 per well in 5uL of culture medium into white solid bottom 1536-well plates (Corning Life Sciences, Corning, NY) using a Multidrop Combi (Thermo Scientific, Waltham, MA) dispenser. The assay plates were incubated at 37 C and 5% CO2 for 5hr, and then 23nL of compounds dissolved in DMSO and positive control were transferred using a Pintool station (Wako, San Diego, CA). The assay plates were incubated at 37C and 5% CO2 for 17hr. For cytotoxicity read, after 16hr incubation at 37C, 1uL CellTiter-Fluor reagent (Promega Corporation, Madison, WI) was added to each well of the assay plates using Flying Reagent Dispenser (FRD, Aurora Discovery, San Diego, CA). After 1hr incubation at 37C and 5% CO2, the fluorescence signal was quantified using a ViewLux plate reader (PerkinElmer, Shelton, CT).
On to `CCCCCCC(C)O` (stereo not given), for which the Potency result is “inactive”. As for `CCCCCC1C(=O)CCC1CC(=O)OC` (stereo not given), the Potency entry was “inactive”. On the same count and under the same terms, with `Nc1ccc(N)c(Cl)c1` the figure was 61 µM (active) and 54.5 µM (active); with `c1ccc2cc3ccccc3cc2c1`, “inactive”; with `Oc1ccc(C(c2ccc(O)cc2)C(Cl)(Cl)Cl)cc1`, 54.5 µM (active). On the same count and under the same terms, to `COC(=O)C(C)Oc1ccc(Oc2ncc(C(F)(F)F)cc2Cl)cc1` (stereo not given) belongs “inactive”; to `CN(Cc1cnc2nc(N)nc(N)c2n1)c1ccc(C(=O)N[C@@H](CCC(=O)O)C(=O)O)cc1`, “inactive”. The same measure, in the same setting: to `CC[C@]12CCCN3CCc4c(n(c5ccccc45)[C@@](O)(C(=O)OC)C1)[C@@H]32` belongs “inactive”. Take `CC(=O)O[C@]1(C(C)=O)CC[C@H]2[C@@H]3C=C(Cl)C4=CC(=O)CC[C@]4(C)[C@H]3CC[C@@]21C`: the Potency was 61 µM (active).

On to `CC(=O)Oc1ccc(C(c2ccc(OC(C)=O)cc2)c2ccccn2)cc1`, for which the Potency result is “inactive”. With `CN(C)CCCN1c2ccccc2Sc2ccc(Cl)cc21`, the Potency was 54.5 µM (active) and 29.8 µM (active). On the same count and under the same terms, with `O=C(O)CCCCCCCCCCCC(=O)O` the entry was “inactive”.

Consider `NCCN`, for which the Potency entry is “inactive”. Same read-out and setting: with `Cc1ccc(C(C)(C)C)c(O)c1` the figure was 66.4 µM (active); with `CC/C(=C(/CC)c1ccc(O)cc1)c1ccc(O)cc1`, 60.6 µM (active) and 61.1 µM (active) and 26.6 µM (active). On to `OC[C@H]1O[C@@H]2O[C@H]3[C@H](O)[C@@H](O)[C@@H](O[C@H]4[C@H](O)[C@@H](O)[C@@H](O[C@H]5[C@H](O)[C@@H](O)[C@@H](O[C@H]6[C@H](O)[C@@H](O)[C@@H](O[C@H]7[C@H](O)[C@@H](O)[C@@H](O[C@H]1[C@H](O)[C@H]2O)O[C@@H]7CO)O[C@@H]6CO)O[C@@H]5CO)O[C@@H]4CO)O[C@@H]3CO`, for which the Potency entry is “inactive”. As to `O=[Se](O)O`, the Potency is 54.5 µM (active) and the activity change, negative = cytotoxicity is 5.77% [at 19 µM] (inactive). Regarding `C=C[Si](OCCOC)(OCCOC)OCCOC`, the Potency result is “inactive”. Turning to `CC/C=C\C/C=C\C/C=C\CCCCCCCC(=O)O`, the Potency result is “inactive and 61.1 µM (active)”.

For `COc1ccc2nc(N)sc2c1`, the Potency result was “inactive”. Same read-out and setting: with `ClC/C=C/CCl` the entry was “inactive”; with `CC1(C)OC(=O)NC1=O`, “inactive”; with `Cc1ccc(N)c([N+](=O)[O-])c1`, “inactive”. Take `C=CCNCC=C`: the Potency entry was “inactive”.

As for `Nc1ccc2c(c1)C(=O)c1ccccc1C2=O`, the Potency is 53.5 µM (active) and 54.5 µM (active). Same read-out and setting: to `Cc1ccc(C)c(O)c1` belongs “inactive”. Same read-out and setting: with `OC[C@@H](O)[C@@H](O[C@@H]1O[C@H](CO)[C@H](O)[C@H](O)[C@H]1O)[C@H](O)[C@@H](O)CO` the entry was “inactive”; with `C1CN(SSN2CCOCC2)CCO1`, 30.3 µM (active) and 48.6 µM (active). In the case of `CN(C)/N=N/c1nc[nH]c1C(N)=O`, the Potency result is “inactive”.

For `IC(I)I`, the Potency entry was “inactive”.

For `O=C(O)CCCC(=O)O`, the Potency entry is “inactive”. The same measure, in the same setting: with `O=C(CCCN1CCC(O)(c2ccc(Cl)cc2)CC1)c1ccc(F)cc1` the figure was 61.1 µM (active) and inactive; with `O=C1OC2(c3ccccc31)c1cc(I)c(O)c(I)c1Oc1c2cc(I)c(O)c1I`, 10.5 µM (active) [middle of 4 runs]. As for `COc1cc([C@H]2Oc3cc([C@H]4Oc5cc(O)cc(O)c5C(=O)[C@@H]4O)ccc3O[C@@H]2CO)ccc1O`, the Potency was 60.9 µM (active) and inactive.

On to `Cc1ccc(S(=O)(=O)O)cc1C`, for which the Potency entry was “inactive”.

In the case of `O=C(O)c1ccc(O)cc1`, the Potency result is “inactive”. Same read-out and setting: with `Clc1ccc(Sc2cc(Cl)c(Cl)cc2Cl)cc1` the entry was “inactive”.

Turning to `C[C@]12CC[C@@H]3c4ccc(O)cc4CC[C@H]3[C@@H]1CC[C@@H]2O`, the Potency was 61 µM (active) and 61.1 µM (active). With `CC(C)(C)c1cccc(C(C)(C)C)c1O`, the Potency entry was “inactive”.

Source of the values: PubChem BioAssay (Tox21).
